# DT40 TDP1 CPT: qHTS for Inhibitors of human tyrosyl-DNA phosphodiesterase 1 (TDP1): qHTS in cells in presence of CPT; AID 686979, 2013; Potency, µM (series often up to 46.2 µM), inactives show top-dose activity change, negative = growth inhibition, hits mostly inhibitors; hit rate 12% among 420,000; chicken DT40 Tdp1-/-;hTDP1 cells + 20 nM CPT, ATP luminescence, 48 h; note: potency is the fitted concentration of half-maximal effect; nearly all actives have a fitted effect of over 55% in size
#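 Cell growth measured by CellTiter-Glo luminescence after a minimum 48 h, 37 C compound exposure with 20 nM CPT in Tdp1-knockout DT40 cells stably expressing hTDP1, seeded 400/well; qHTS titration format.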
# IL1B secr inh: qHTS for Inhibitors of Inflammasome Signaling: IL-1-beta AlphaLISA Primary Screen; THP-1 LPS/ATP IL-1B secretion, AlphaLISA, 16 h; stronger effect = lower value; activity change, % at 57.5 µM; hit rate 4.7% among 360,000; in the data active = activity change below about -50%; inconclusive = mostly about -30% to -49%
#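 THP-1 cells pretreated 1 hr with compounds (up to 57.5 uM final), then stimulated with LPS (250 ng/mL final) plus ATP (1.25 mM final); secreted IL-1B measured by AlphaLISA after 16 hr, decreased signal indicating inhibition.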
# RORg inh: qHTS for inhibitors of ROR gamma transcriptional activity | Drosophila S2 Gal4-RORgamma UAS-luciferase reporter, 20 h | hit rate 5.4% among 310,000 | Potency, µM (top dose mostly 53.6 µM), inactives show at the top dose activity change, negative = inhibition, usual class: inhibitors | Nuclear receptor ROR-gamma (Mus musculus), P51450; note: potency is the fitted concentration of half-maximal effect; nearly all actives have a fitted effect of over 60% in size
# Target sequence (P51450 whole entry, looked up, the tested form may be a part): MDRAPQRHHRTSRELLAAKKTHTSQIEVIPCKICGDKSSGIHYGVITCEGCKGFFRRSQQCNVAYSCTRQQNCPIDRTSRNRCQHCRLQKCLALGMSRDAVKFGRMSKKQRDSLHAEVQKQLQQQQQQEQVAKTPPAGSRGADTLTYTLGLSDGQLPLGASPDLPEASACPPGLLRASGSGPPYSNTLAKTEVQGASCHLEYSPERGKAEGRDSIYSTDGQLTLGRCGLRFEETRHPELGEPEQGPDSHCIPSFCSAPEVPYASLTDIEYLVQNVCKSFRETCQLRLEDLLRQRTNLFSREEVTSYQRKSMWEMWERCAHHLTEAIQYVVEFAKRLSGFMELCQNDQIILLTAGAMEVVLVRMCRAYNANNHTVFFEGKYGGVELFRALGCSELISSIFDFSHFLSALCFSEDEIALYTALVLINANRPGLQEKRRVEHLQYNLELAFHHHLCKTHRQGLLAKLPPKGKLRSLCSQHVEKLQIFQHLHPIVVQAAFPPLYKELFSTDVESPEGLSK
#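 Read-out: Photinus luciferase luminescence; inhibitors lower reporter signal. Insect Schneider cells with Gal4-ROR gamma fusion under metallothionein promoter, UAS reporter; 700 uM final copper sulfate induction, 20 hr, ambient temperature.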
# DT40 TDP1 no CPT: qHTS for Inhibitors of human tyrosyl-DNA phosphodiesterase 1 (TDP1): qHTS in cells in absence of CPT; hit rate 15% among 420,000; DT40 Tdp1-/- hTDP1 cells, no CPT, ATP luminescence, 48 h; Potency, µM (titrated, usually from 46.2 µM), for inactives: at the top dose activity change, negative = growth inhibition, most hits filed as inhibitors; note: potency is the fitted concentration of half-maximal effect; nearly all actives have a fitted effect of over 55% in size
#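 No-CPT arm: Tdp1-/-;hTDP1 DT40 cells (400/well) plus compounds, incubated ≥48 hr at 37 °C. Readout CellTiter-Glo luminescence.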
# LDHA block: qHTS assay for inhibitors of human lactate dehydrogenase; purified LDHA, NADH/diaphorase-resazurin fluorescence; stronger effect = lower value; activity change, % (values are at about 110 or 230 µM); L-lactate dehydrogenase A chain (Homo sapiens), P00338; hit rate 0.15% among 480,000; in the data active = activity change below about -30%; inconclusive = mostly about -25% to -30%;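 note: plate controls were DMSO wells for no effect and wells without enzyme for full effect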
#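 Enzyme activity of human lactate dehydrogenase 5 (2 nM; 0.06 mM NADH, 0.2 mM pyruvate, 5 min, RT) is measured via a resazurin/diaphorase fluorescence readout of residual NADH.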
# VP16 counter: VP16 counterscreen qHTS for inhibitors of ROR gamma transcriptional activity | Drosophila S2 Gal4-VP16 UAS-luciferase, luminescence, 20 h | Potency, µM (top dose mostly 53.6 µM), for inactives: at the highest dose activity, negative = inhibition, actives largely listed as inhibitors | hit rate 3.5% among 310,000;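 note: Gal4-VP16 expression switched on by copper sulfate through the metallothionein promoter; potency is the fitted concentration of half-maximal effect; nearly all actives have a fitted effect of over 50% in size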
# Active calls of the source: *; ? = inconclusive; nt = no result given; [ ] = another dose, or the depositor's remark. In the library only some 18% were active in any assay of this set; here they are far more common. Unless noted, calls come from the whole dose curve; as a rule, active = well fitted curve in the direction sought with a large enough effect; inconclusive = small, poorly fitted or top-dose-only effect, or another doubt; inactive = no such curve, though single readings can be large; an effect the other way counts as inactive or inconclusive. Unless noted, % is set by controls: 0 for no effect and ±100 for the full control effect.
SMILES,DT40 TDP1 CPT,IL1B secr inh,RORg inh,DT40 TDP1 no CPT,LDHA block,VP16 counter
N#CC(C#N)=Cc1ccc(OCC(=O)N2CCOCC2)cc1,21µM*,-53*,16%,?,-9,0%[10 µM]
CC(NC(=O)Cc1ccccc1)C(c1ccccc1)N1CCOCC1 (stereo unspecified),-15%,-64*,-9%,-16%,-11,3%
Nc1c(NCc2ccccc2)c(=O)[nH]c(=O)n1Cc1ccccc1,?,-15,-3%,18µM*,-3,2%
O/N=C/c1ccc(-n2cccn2)cc1,nt,nt,nt,nt,4,nt
O=C(Cn1c(=O)n(Cc2ccc3c(c2)OCO3)c(=O)c2oc3ccccc3c21)Nc1ccccc1,-21%,nt,nt,-29%,-3,nt
Cc1ccc(C(=O)c2ccc(-c3ccccc3)cc2)cc1,nt,nt,nt,nt,-1,nt
Cc1cc(CNC(=O)c2cnn(-c3nccc(-c4cc(C)sc4C)n3)c2C2CC2)on1,16µM*,nt,nt,?,nt,nt
CC[C@@H]1C=C(C(=O)O)[C@H](c2cccc(C)c2)N1S(=O)(=O)c1ccc(C)cc1,-2%,32,nt,16%,-9,nt
O=C(NCc1ccccc1CN1CCOCC1)c1ccc(-n2cccn2)cc1,?,-15,nt,?,2,nt
Cc1ccc(NC(=O)COc2ccc(N(C)S(=O)(=O)c3ccc(F)cc3)cc2)cc1,?,-9,nt,16µM*,1,nt
O=C(CC1C(=O)NCCN1C(=O)Nc1ccc(Cl)cc1)Nc1ccc(F)cc1 (stereo unspecified),-29%,-64*,31%,-21%,1,-6%
COc1ccc2cc(CN(C)C(=O)CNC(=O)c3ccc(Cl)c(Cl)c3)ccc2c1,nt,nt,nt,nt,4,nt
O=S(CCCOc1ccc(F)cc1)Cc1cccc(F)c1 (stereo unspecified),nt,nt,nt,nt,-1,nt
CCCn1c(C(C)Nc2nc(C)cs2)nc2cc(Cl)c(Cl)cc21 (stereo unspecified),?,-8,?,?,3,-4%
CCCC[C@@H]1CNC(=S)N1CC1CCCCC1,?,-6,1.4µM*,?,-3,6.3µM*
CC(Sc1nc2ccccc2[nH]1)C(=O)NC(=O)NC(C)(C)C (stereo unspecified),nt,nt,nt,nt,-5,nt
CCCOc1ccccc1NC(=O)CCc1c(C)c2ccc(OC)cc2oc1=O,nt,nt,nt,nt,3,nt
CCOc1ccccc1CNC(=O)c1cnc2sc(N3CCCCCC3)nn2c1=O,?,nt,nt,?,-10,nt
CCOC(=O)c1cc(S(=O)(=O)N2CCN(c3cccc(OC)c3)CC2)[nH]n1,?,nt,nt,?,6,nt
O=[N+]([O-])c1cc(C(F)(F)F)ccc1NCCCCNS(=O)(=O)c1ccc(Cl)cc1,13µM*,-56*,13%[10 µM],15µM*,4,?
Cc1ccc(S(=O)(=O)N/N=C/c2cccc(OC3CSC3)c2)cc1,?,30,41%,?,0,-4%
CCN(CC)S(=O)(=O)c1cc(NS(=O)(=O)c2ccccc2)ccc1C,16µM*,16,-8%[10 µM],-28%,-2,0%
COc1ccccc1C(=O)Oc1ccc2c(c1)O/C(=C\c1ccncc1)C2=O,-30%,-1,-36%,13µM*,-9,-1%
COC(=O)c1sc2cccc(F)c2c1S(=O)(=O)N1CCN(c2cccc(Cl)c2)CC1,nt,nt,nt,nt,12,nt
COc1ccc(-c2noc(CCC(=O)NCc3ccco3)n2)cc1,-17%,8,-32%,-27%,-6,?
COC(=O)c1ccccc1NC(=S)NC(=O)C1CCCCC1,-15%,-3,13µM*,?,-9,?
CCC(=O)Nc1ccc2c(c1)OC[C@@H](C)N(Cc1cccc(F)c1)C[C@@H](C)[C@@H](OC)CN(C)C2=O,?,4,nt,23µM*,-3,nt
COc1ccc(S(=O)(=O)N(CC(=O)NCc2ccccc2)c2ccc(C)cc2)cc1OC,?,nt,nt,6.5µM*,2,nt
O=C(CN1CCN(c2ccc(Cl)cc2)CC1)Nc1ccc(Cl)c(C(F)(F)F)c1,?,nt,nt,16µM*,3,nt
